According to the supplement of paper PMC5641865, “A screen for kinase inhibitors identifies antimicrobial imidazopyridine aminofurazans as specific inhibitors of the Listeria monocytogenes PASTA kinase PrkA” (The Journal of Biological Chemistry, 2017):
± gives the standard deviation of the averaged measurements.

What follows are compounds tested on Listeria monocytogenes 10403S (assay: growth inhibition relative to ceftriaxone-alone control; higher = stronger potentiation of ceftriaxone growth inhibition). Settings: 10 µM; ceftriaxone 1 ug/ml; 12 h.
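Note: End-point A600 read in BHI broth at 37 °C with 2% DMSO, inhibition computed as (1 − OD with compound plus ceftriaxone ÷ OD with ceftriaxone only) × 100.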

`CN1CCN(Cc2ccc(-c3cc4ncnc(Nc5ccc(OCc6cccc(F)c6)c(Cl)c5)c4s3)o2)CC1` and `Fc1cccc(COc2ccc(Nc3ncnc4cc(-c5ccc[nH]5)sc34)cc2Cl)c1` are within error of each other in growth inhibition: 3 ± 2.7% for the first, 7.47 ± 4% for the second.

`Cc1ccc2c(c1)/C(=N/Nc1ccc(S(N)(=O)=O)cc1)C(=O)N2` and `CC(C)(CO)CNC(=O)c1ccc2c(c1)/C(=N/Nc1ccc(S(N)(=O)=O)cc1)C(=O)N2` are within error of each other in growth inhibition: 2.4 ± 3.2% for the first, -13.4 ± 16% for the second.

`S=C(NCc1ccc2c(c1)OCO2)N1CCN(c2ncnc3c2oc2ccccc23)CC1` [Amuvatinib (MP-470)] and `NC1(Cc2ccc(Cl)cc2)CCN(c2ncnc3[nH]ccc23)CC1` are within error of each other in growth inhibition: 11.7 ± 22% for the first, 35 ± 20% for the second.

`CO[C@@H](C(=O)N1Cc2[nH]nc(NC(=O)c3ccc(N4CCN(C)CC4)cc3)c2C1)c1ccccc1` and `CCn1nnc2c(N3CCOCC3)nc(-c3ccc(NC(=O)Nc4ccc(C(=O)N5CCN(C)CC5)cc4)cc3)nc21` are within error of each other in growth inhibition: 45.2 ± 16% for the first, 20.2 ± 19% for the second.

First: CNC(=O)c1cncc(/C=C/c2c(C)cccc2C)c1
Second: CCc1cccc(CC)c1/C=C/c1cncc(C(=O)NC)c1
The growth inhibition of the first is lower: -1.2 ± 3.7% for the first, 14.6 ± 2.7% for the second.

`CCn1c(-c2nonc2N)nc2ccccc21` and `CCn1c(-c2nonc2N)nc2ccc(F)cc21` are within error of each other in growth inhibition: -9.18 ± 6.6% for the first, -0.804 ± 2.6% for the second.

First: O=C(Nc1n[nH]c2nc(-c3ccco3)ccc12)C1CC1
Second: O=C(Nc1n[nH]c2nc(-c3ccc(O)cc3)c(Br)cc12)C1CC1
The growth inhibition of the first is higher: 0.454 ± 0.64% for the first, -9.15 ± 4.2% for the second.

`Cn1cc(C=C2C(=O)Nc3cccnc32)c2ccccc21` and `Nc1nc(-c2ccc(F)cc2)c(-c2ccc3ncccc3n2)s1` are within error of each other in growth inhibition: -13 ± 19% for the first, -1.57 ± 2.7% for the second.

`N#Cc1c(NC(=O)c2cccc3ccccc23)sc2c1CCCC2` and `NC(=O)c1cc(-c2ccncc2)cc(-c2ccccc2)c1N` are within error of each other in growth inhibition: -6.35 ± 1.2% for the first, 2.14 ± 8.1% for the second.

Going from `COc1cc(Nc2ncc(F)c(Nc3ccc4c(n3)N(COP(=O)(O)O)C(=O)C(C)(C)O4)n2)cc(OC)c1OC` [R788 (Fostamatinib)] to `COc1cc(Nc2ncc(-c3ccccc3)o2)cc(OC)c1OC`, the growth inhibition falls from 12.5 ± 9.9% to 1.14 ± 0.11%.

Going from `OCCn1cc(-c2ccc3c(c2)CC/C3=N\O)c(-c2ccncc2)n1` to `NC(=O)c1cc(-c2ccc(F)cc2)cc(-c2ccncc2)c1N`, the growth inhibition falls from 83 ± 8.8% to -1.35 ± 1.1%.

`CN1CCC(C(=O)Nc2n[nH]c3nc(-c4ccc(O)cc4)c(Br)cc23)CC1` and `CNC(=O)c1ncccc1Nc1nc(Nc2cc3c(cc2OC)CCCN3C(=O)CN(C)C)nc2[nH]ccc12` are within error of each other in growth inhibition: -3.78 ± 12% for the first, -2.03 ± 1.3% for the second.

Going from `Nc1nonc1-c1nc2cnccc2n1C1CCCCC1` to `CCn1c(-c2nonc2N)nc2ccncc21`, the growth inhibition falls from 12.4 ± 3.9% to -0.136 ± 1.1%.

`Nc1ncc(-c2cccc(S(N)(=O)=O)c2)c2scc(-c3ccc(F)c(Cl)c3)c12` and `CS(=O)(=O)CCNCc1nc(-c2ccc3ncnc(Nc4ccc(F)c(Cl)c4)c3c2)cs1` are within error of each other in growth inhibition: -7.14 ± 12% for the first, 1.67 ± 6.4% for the second.

Going from `CC(C)=Cc1cccc2c1/C(=N/Nc1ccc(S(N)(=O)=O)cc1)C(=O)N2` to `CS(=O)(=O)Nc1ccc(-c2cc(-c3ccccc3)cc(C(N)=O)c2N)cc1`, the growth inhibition rises from -2.72 ± 0.38% to 29.1 ± 20%.

Going from `Cc1ccc2c(-c3ccnc(Nc4ccccc4)n3)c(-c3ccc(F)cc3)nn2n1` to `COc1ccc(-c2nn3ncccc3c2-c2ccnc(Nc3ccc(F)c(F)c3)n2)cc1`, the growth inhibition rises from -6.27 ± 1.4% to -0.06 ± 1.5%.

`N#CC(=C(/N)Sc1ccccc1N)/C(C#N)=C(\N)Sc1ccccc1N` and `COc1cccc(-n2ncc3c(N/N=C/c4cccc(F)c4)ncnc32)c1` are within error of each other in growth inhibition: 51.1 ± 42% for the first, 6.27 ± 6.8% for the second.

Going from `CS(=O)(=O)CCNCc1ccc(-c2ccc3ncnc(Nc4ccc(OCc5cccc(F)c5)c(C(F)(F)F)c4)c3c2)o1` to `Nc1nc(-c2ccc3c(c2)C(=Cc2cc(Br)c(O)c(Br)c2)C(=O)N3)cs1`, the growth inhibition rises from -12.1 ± 6.9% to 3.8 ± 2.8%.

First: C[C@@H](Oc1cc(-c2cnn(C3CCNCC3)c2)cnc1N)c1c(Cl)ccc(F)c1Cl
Second: CN(C)CCCn1c(-c2nonc2N)nc2cnccc21
The growth inhibition of the first is higher: 94.9 ± 5.1% for the first, -5.31 ± 2.5% for the second.
